Measured values as given in PubChem BioAssay AID1159580 (chemical genetic matrix, 2015).
Out of some 5,500 compounds screened, about 2,000 (36%) were called active. Inconclusive results (about 18%) are left out. The list shows a part of the results. Unmarked numbers belong to inactive results. Rule as the data show it: active = normalized growth mostly below about 0.91 (no sharp cut-off); inconclusive = no clear call, values can overlap the other calls; inactive = mostly above about 0.92.

Experiment: chemical genetic growth profiling, strain panel (AID 1159580);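 also: tested at 20 µM; growth read once vehicle control cultures reached saturation at 30 °C; 1 = growth at the plate median or of vehicle wells; lower values mean less growth of the strain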
Conditions: growth OD

C[N+]1(C)C2CC(OC(=O)[C@@H](CO)c3ccccc3)CC1C1OC12 (stereo partly drawn)
normalized growth (S. cerevisiae deletion strains, locus YJR066W, strain TOR1, hits give low values): 0.976
normalized growth (S. cerevisiae deletion strains, locus YJR075W, strain HOC1, hits give low values): 1.01
normalized growth (S. cerevisiae deletion strains, locus YKL009W, strain mrt4, hits give low values): 1
normalized growth (S. cerevisiae deletion strains, locus YKL068W, hits give low values): 1
normalized growth (S. cerevisiae deletion strains, locus YKL085W, strain MDH1 (second series), hits give low values): 1.01
normalized growth (S. cerevisiae deletion strains, locus YKL085W, strain MDH1, hits give low values): 1.01
normalized growth (S. cerevisiae deletion strains, locus YKL160W, strain elf1, hits give low values): 0.955
normalized growth (S. cerevisiae deletion strains, locus YKL190W, strain CNB1, hits give low values): 1.03
normalized growth (S. cerevisiae deletion strains, locus YKR001C, strain vps1, hits give low values): 1.02
normalized growth (S. cerevisiae deletion strains, locus YKR026C, strain gcn3, hits give low values): 0.984
normalized growth (S. cerevisiae deletion strains, locus YKR091W, strain srl3, hits give low values): 0.968
normalized growth (S. cerevisiae deletion strains, locus YLL001W, strain dnm1, hits give low values): 0.933
normalized growth (S. cerevisiae deletion strains, locus YLL026W, hits give low values): 0.985
normalized growth (S. cerevisiae deletion strains, locus YLL041C, strain sdh2, hits give low values): 0.984
normalized growth (S. cerevisiae deletion strains, locus YLR027C, strain aat2, hits give low values): 0.982
normalized growth (S. cerevisiae deletion strains, locus YLR039C, strain RIC1, hits give low values): 1.02
normalized growth (S. cerevisiae deletion strains, locus YLR058C, strain SHM2, hits give low values): 1.02
normalized growth (S. cerevisiae deletion strains, locus YLR102C, strain apc9, hits give low values): 1.02
normalized growth (S. cerevisiae deletion strains, locus YLR113W, strain HOG1, hits give low values): 1
normalized growth (S. cerevisiae deletion strains, locus YLR221C, strain rsa3, hits give low values): 0.91
normalized growth (S. cerevisiae deletion strains, locus YLR258W, strain gsy2, hits give low values): 0.969
normalized growth (S. cerevisiae deletion strains, locus YLR262C, strain YPT6 (second series), hits give low values): 0.973
normalized growth (S. cerevisiae deletion strains, locus YLR262C, strain YPT6, hits give low values): 1.06
normalized growth (S. cerevisiae deletion strains, locus YLR268W, strain sec22, hits give low values): 1.03
normalized growth (S. cerevisiae deletion strains, locus YLR320W, strain mms22, hits give low values): 0.94
normalized growth (S. cerevisiae deletion strains, locus YLR330W, strain CHS5, hits give low values): 1.02
normalized growth (S. cerevisiae deletion strains, locus YLR342W, strain FKS1 (second series), hits give low values): 1.03
normalized growth (S. cerevisiae deletion strains, locus YLR342W, strain FKS1, hits give low values): 0.962
normalized growth (S. cerevisiae deletion strains, locus YLR357W, strain rsc2, hits give low values): 0.979
normalized growth (S. cerevisiae deletion strains, locus YLR370C, strain arc18, hits give low values): 0.948
normalized growth (S. cerevisiae deletion strains, locus YLR371W, strain rom2, hits give low values): 1
normalized growth (S. cerevisiae deletion strains, locus YLR384C, strain iki3, hits give low values): 0.97
normalized growth (S. cerevisiae deletion strains, locus YLR418C, strain cdc73, hits give low values): 1.05
normalized growth (S. cerevisiae deletion strains, locus YML016C, strain PPZ1, hits give low values): 1.01
normalized growth (S. cerevisiae deletion strains, locus YML032C, strain rad52, hits give low values): 1.01
normalized growth (S. cerevisiae deletion strains, locus YML120C, strain ndi1, hits give low values): 0.903 (active)
normalized growth (S. cerevisiae deletion strains, locus YML124C, strain tub3, hits give low values): 1.03
normalized growth (S. cerevisiae deletion strains, locus YMR058W, strain fet3, hits give low values): 0.973
normalized growth (S. cerevisiae deletion strains, locus YMR078C, strain ctf18, hits give low values): 1.02
normalized growth (S. cerevisiae deletion strains, locus YMR125W, strain sto1, hits give low values): 0.962
normalized growth (S. cerevisiae deletion strains, locus YMR129W, hits give low values): 0.982
normalized growth (S. cerevisiae deletion strains, locus YMR205C, strain PFK2, hits give low values): 0.956
normalized growth (S. cerevisiae deletion strains, locus YMR223W, strain ubp8, hits give low values): 1.05
normalized growth (S. cerevisiae deletion strains, locus YMR231W, strain pep5, hits give low values): 0.989
normalized growth (S. cerevisiae deletion strains, locus YMR307W, strain GAS1, hits give low values): 1.05
normalized growth (S. cerevisiae deletion strains, locus YNL067W, strain RPL9B, hits give low values): 1.02
normalized growth (S. cerevisiae deletion strains, locus YNL071W, strain lat1, hits give low values): 0.978
normalized growth (S. cerevisiae deletion strains, locus YNL183C, strain NPR1, hits give low values): 0.957
normalized growth (S. cerevisiae deletion strains, locus YNL209W, strain ssb2, hits give low values): 0.959
normalized growth (S. cerevisiae deletion strains, locus YNL233W, strain BNI4, hits give low values): 1.01
normalized growth (S. cerevisiae deletion strains, locus YNL248C, strain rpa49, hits give low values): 0.971
normalized growth (S. cerevisiae deletion strains, locus YNL250W, strain rad50, hits give low values): 1.02
normalized growth (S. cerevisiae deletion strains, locus YNL271C, strain bni1, hits give low values): 1.01
normalized growth (S. cerevisiae deletion strains, locus YNL298W, strain CLA4, hits give low values): 1.02
normalized growth (S. cerevisiae deletion strains, locus YNL307C, strain MCK1, hits give low values): 1.02
normalized growth (S. cerevisiae deletion strains, locus YNL322C, strain KRE1 (second series), hits give low values): 0.936
normalized growth (S. cerevisiae deletion strains, locus YNR049C, strain mso1, hits give low values): 0.964
normalized growth (S. cerevisiae deletion strains, locus YNR052C, strain pop2, hits give low values): 1.02
normalized growth (S. cerevisiae deletion strains, locus YOL012C, strain htz1): 1.54
normalized growth (S. cerevisiae deletion strains, locus YOL147C, strain pex11, hits give low values): 1.03
normalized growth (S. cerevisiae deletion strains, locus YOR001W, strain rrp6, hits give low values): 1.04
normalized growth (S. cerevisiae deletion strains, locus YOR061W, strain CKA2, hits give low values): 1.01
normalized growth (S. cerevisiae deletion strains, locus YOR069W, strain VPS5, hits give low values): 1.01
normalized growth (S. cerevisiae deletion strains, locus YOR070C, strain gyp1, hits give low values): 0.99
normalized growth (S. cerevisiae deletion strains, locus YOR080W, strain dia2, hits give low values): 0.952
normalized growth (S. cerevisiae deletion strains, locus YOR083W, strain WHI5, hits give low values): 0.962
normalized growth (S. cerevisiae deletion strains, locus YOR106W, strain vam3, hits give low values): 0.933
normalized growth (S. cerevisiae deletion strains, locus YOR136W, strain idh2, hits give low values): 1.02
normalized growth (S. cerevisiae deletion strains, locus YOR144C, strain elg1, hits give low values): 1.01
normalized growth (S. cerevisiae deletion strains, locus YOR184W, strain ser1, hits give low values): 1.03
normalized growth (S. cerevisiae deletion strains, locus YOR231W, strain MKK1, hits give low values): 0.998
normalized growth (S. cerevisiae deletion strains, locus YOR265W, strain rbl2, hits give low values): 0.965
normalized growth (S. cerevisiae deletion strains, locus YOR270C, strain vph1, hits give low values): 0.935
normalized growth (S. cerevisiae deletion strains, locus YOR290C, strain snf2, hits give low values): 0.865 (active)
normalized growth (S. cerevisiae deletion strains, locus YOR316C, strain cot1, hits give low values): 1.02
normalized growth (S. cerevisiae deletion strains, locus YPL051W, strain arl3, hits give low values): 0.988
normalized growth (S. cerevisiae deletion strains, locus YPL055C, strain LGE1, hits give low values): 1.05
normalized growth (S. cerevisiae deletion strains, locus YPL078C, strain atp4, hits give low values): 0.956
normalized growth (S. cerevisiae deletion strains, locus YPL106C, strain sse1, hits give low values): 0.94
normalized growth (S. cerevisiae deletion strains, locus YPL240C, strain hsp82, hits give low values): 0.978
normalized growth (S. cerevisiae deletion strains, locus YPL241C, strain CIN2, hits give low values): 1.01
normalized growth (S. cerevisiae deletion strains, locus YPL256C, strain CLN2, hits give low values): 1.05
normalized growth (S. cerevisiae deletion strains, locus YPR119W, strain clb2, hits give low values): 1.01
normalized growth (S. cerevisiae deletion strains, locus YPR141C, strain kar3, hits give low values): 1.01
normalized growth (S. cerevisiae deletion strains, locus YPR163C, strain tif3, hits give low values): 1.03
normalized growth (S. cerevisiae deletion strains, locus YPR167C, strain met16, hits give low values): 1.03
normalized growth (S. cerevisiae deletion strains, strain wtn01, hits give low values): 1.02
normalized growth (S. cerevisiae strains, strain wild type, hits give low values): 1.03
